About 1,900 (0.58%) of roughly 330,000 compounds were called active. Inconclusive results (about 4%) are left out. These entries were drawn from the full list. Measured potencies and affinities stand elsewhere. A number with no mark means an inactive call. Rule as the data show it: inconclusive = inhibition above about 70% without an active follow-up result; inactive = below that.

Broadly, the inhibition is the drop in the measured response relative to a control, in per cent.

The assay in a line: M. tuberculosis growth inhibition, HTS (AID 449762).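 Also: bacterial growth assessed after seven days of incubation.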 To be noted: M. tuberculosis H37Rv growth inhibition, 7H9 media; at 25 µM; active compounds read high.
In the case of `COc1ccc(C(CNC(=O)c2cccc(NS(=O)(=O)c3ccccc3)c2)N(C)C)cc1` (stereo not drawn), the inhibition was -11.7%.

Turning to `CCCCCCOC(=O)C(C#N)c1nc2ccccc2nc1N1CCCCC1` (stereo not drawn), the inhibition was 6.23%.

Turning to `CCCCCCOC(=O)C(C#N)c1nc2ccccc2nc1N1CCOCC1` (stereo not drawn), the inhibition is 5.48%.

With `CCOC(=O)CC(=O)CSc1nccc(-c2cccnc2)n1`, the inhibition was 2.54%.

For `COc1cc(OC)cc(C(=O)NCc2ccc3c(c2)cc(C)n3C)c1`, the inhibition was 55.2%.

Regarding `O=S(=O)(NC1CCCCC1N1CCN(c2ccc(F)cc2)CC1)c1ccccc1` (stereo not drawn), the inhibition is 11.3%.

Turning to `COc1ccc(-c2ccc(C)cc2)cc1[C@H]1[C@@H]2C=CCC[C@@]2(C)C(=O)N1Cc1ccccc1`, the inhibition is 2.77%.

In the case of `COc1ccc(-c2ccc(N(C)C)cc2)cc1[C@H]1[C@@H]2C=CCC[C@@]2(C)C(=O)N1Cc1ccccc1`, the inhibition is -2.81%.

On to `CC(Sc1ccc(S(=O)(=O)N2CCOCC2)cc1[N+](=O)[O-])C(=O)O` (stereo not drawn), for which the inhibition was 1.21%.

As for `O=C(/C=C/c1ccccc1)N1CCC(N2CCC(C(=O)N3CCOCC3)CC2)CC1`, the inhibition is -6.29%.

Consider `CCSc1cc(N2CCOCC2)nc(-c2ccccc2)n1`, for which the inhibition was 8.27%.

For `Cc1cc(C)n(-c2ccccc2[N+](=O)[O-])n1`, the inhibition was -3.52%.

As for `O=[N+]([O-])c1ccccc1/C=N/Nc1nc(N2CCCC2)nc(N2CCCC2)n1`, the inhibition was 2.55%.

On to `O=C(/C(=C/c1ccc(Cl)cc1)c1nc2ccccc2[nH]1)c1ccccc1`, for which the inhibition is 0.75%.

On to `O=C(/C(=C\c1ccccc1)c1nc2ccccc2[nH]1)c1ccc(Cl)cc1`, for which the inhibition is 12.1%.

For `Nc1nsnc1C(=O)NCCO`, the inhibition was -5.83%.

`O=C1CS/C(=N/N=C/c2c[nH]c3ccccc23)N1`: the inhibition was 2.46%.

Regarding `O=C(CSc1n[nH]c(-c2ccccc2)n1)N1CCOCC1`, the inhibition was -3.77%.

Take `O=C(CN1CCCC1)NN=C(c1ccccc1)c1ccccc1`: the inhibition was -2.73%.

Turning to `CCN(CC)CC(=O)NN=C(c1ccccc1)c1ccccc1`, the inhibition was -1.34%.

On to `NC(=S)N=Nc1c(O)[nH]c2c(Br)cc(Br)cc12`, for which the inhibition was -0.35%.

Regarding `COc1ccc(C(=O)NCC(=O)NCC(=O)OCC(=O)c2ccc(Br)cc2)cc1`, the inhibition is 7.79%.

On to `Cc1csc(NC(=O)COCC(=O)O)c1-c1nc2ccccc2s1`, for which the inhibition is -5.81%.

Take `Cc1csc(NC(=O)CSCC(=O)O)c1-c1nc2ccccc2s1`: the inhibition was -1.68%.

Take `Cc1cc(C(=O)OCC(=O)Nc2ccc(F)cc2F)c(C)o1`: the inhibition is 4.91%.

As for `O=C(/C=C/c1ccccc1)NC1CC2CCC1C2` (stereo not drawn), the inhibition was -10.2%.

`COc1ccc(/C=C/C(=O)NC2CC3CCC2C3)cc1` (stereo not drawn): the inhibition is 14.7%.

Take `Cc1c(C(=O)NC(C(C)C)C(C)C)cccc1[N+](=O)[O-]`: the inhibition is -0.36%.

As for `CC1CN(c2ccc(C(=O)c3ccccc3C(=O)O)cc2[N+](=O)[O-])CC(C)O1` (stereo not drawn), the inhibition is -1.03%.

Consider `O=C1CCCC2=C1C(c1ccco1)Nc1ccc(C(=O)c3ccccc3)cc1N2` (stereo not drawn), for which the inhibition was 1.55%.

As for `O=C1CCCC2=C1C(c1ccccn1)Nc1ccc(C(=O)c3ccccc3)cc1N2` (stereo not drawn), the inhibition was -10.7%.

As for `O=C(NCc1cccnc1)c1cccc(OC2CCN(Cc3ccc(CO)o3)CC2)c1`, the inhibition was 3.84%.

Regarding `CCOC(=O)N1CCc2c(sc(NC(C)=O)c2C(N)=O)C1`, the inhibition was -2.99%.

For `CCOC(=O)N1CCc2c(sc(NC(=O)C3=COCCO3)c2C(N)=O)C1`, the inhibition was -6.06%.

Take `CCOc1ccccc1NC(=O)COC(=O)CC(NC(N)=O)c1ccc(Cl)cc1` (stereo not drawn): the inhibition was 3.03%.

As to `COC(=O)c1cc(C(=O)c2cc(F)ccc2O)cn2c(=O)c3c(C)c(C)sc3nc12`, the inhibition was 3.12%.

Turning to `CCc1c(C)sc2nc3c(C(=O)N4CCOCC4)cc(C(=O)c4ccccc4O)cn3c(=O)c12`, the inhibition was 51.4%.

Consider `CC(=NCc1cccnc1)c1c(O)n(-c2ccccc2)c(=O)[nH]c1=O`, for which the inhibition is -3.76%.

For the compound `COC(=O)c1cc(-c2ccc(OC)cc2)n[nH]1`, the inhibition was -1.36%.

Take `COc1ccc(O)c(-c2cc(-c3ccc(F)cc3)n[nH]2)c1`: the inhibition is 0.76%.

As for `Cc1nc(SCc2c(F)cccc2Cl)n[nH]1`, the inhibition was -11.2%.

As for `CCSC(=Nc1ccccc1)Nc1ccccc1`, the inhibition is -1.05%.

Turning to `COc1ccc(C(CC(=O)NC(C)c2ccc(-c3ccccc3)cc2)NC(C)=O)cc1` (stereo not drawn), the inhibition is 3.36%.

Turning to `Cc1cc(=O)[nH]c(N/N=C/c2c(O)n(-c3ccccc3)c(=O)c3ccccc23)n1`, the inhibition was 31.9%.

For the compound `Cc1nnc(N/N=C/c2c(O)n(-c3cccc(C(F)(F)F)c3)c(=O)c3ccccc23)[nH]c1=O`, the inhibition was 3.05%.

Consider `CNS(=O)(=O)c1ccc2c(c1)oc(=O)c1cc(S(=O)(=O)NC)ccc12`, for which the inhibition was -1.49%.

Turning to `Cn1c(=N)n(CC(=O)c2cccs2)c2ccccc21`, the inhibition was -0.34%.

As for `COc1ccc(-c2ccnc3nc(N4CCOCC4)nn23)cc1`, the inhibition was 1.34%.

Turning to `c1ccc(-c2ccnc3nc(N4CCN(c5ccccc5)CC4)nn23)cc1`, the inhibition was -7.9%.

As to `C[C@H]1CN([C@@H](C)CO)C(=O)Cc2cc(NS(C)(=O)=O)ccc2O[C@@H]1CN(C)Cc1ccc(Cl)c(Cl)c1`, the inhibition is 4.73%.

On to `COc1ccc(C2=Nn3c(nnc3-c3ccccc3OC)SC2)cc1OC1CCCC1`, for which the inhibition was 63.1%.

As for `COc1ccc(C2=Nn3c(nnc3-c3ccccc3Cl)SC2)cc1OC1CCCC1`, the inhibition is 51.6%.

For `COc1ccccc1OP(=O)(Nc1cccnc1)Oc1ccccc1OC`, the inhibition was -4.39%.

`CCN1CCN(Cc2c(OC)ccc3ccccc23)CC1`: the inhibition is 5.17%.

On to `C[C@H]1COC(=O)[C@H](Cc2ccc(F)cc2)CC/C=C/C[C@@H](CC(=O)N[C@@H](CO)Cc2ccccc2)C(=O)N1`, for which the inhibition was 7.3%.

For the compound `CCOc1ccc(C(=O)NCC(=O)N2CCC(C)CC2)cc1OCC`, the inhibition was -0.53%.

Regarding `Fc1ccc(NC(=S)Nc2cccc(Cl)c2)cc1`, the inhibition is 21.8%.

As for `Cc1csc(NC(=O)Nc2cccc(Cl)c2)n1`, the inhibition is -2.56%.
